A selection: hits, their analogues and other compounds. The true share with any hit is near 19%.
IL-1B inflam inh – qHTS for Inhibitors of Inflammasome Signaling: IL-1-beta AlphaLISA Primary Screen. 4.7% of 360,000 active. activity change, % at 57.5 µM. THP-1 LPS/ATP IL-1B secretion, AlphaLISA, 16 h; stronger effect = lower value. AID 743279, 2014; in the data active = activity change below about -50%; inconclusive = mostly about -30% to -49%
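Secreted IL-1B measured by AlphaLISA bead assay after 16 h compound exposure of THP-1 cells; compounds (final up to 57.5 uM) added 1 h before LPS (250 ng/mL) and ATP (1.25 mM) stimulation; lower signal means less secretion.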
DT40 TDP1 CPT – qHTS for Inhibitors of human tyrosyl-DNA phosphodiesterase 1 (TDP1): qHTS in cells in presence of CPT; chicken DT40 Tdp1-/-;hTDP1 cells + 20 nM CPT, ATP luminescence, 48 h; 12% of 420,000 active; Potency, µM (highest dose often 46.2 µM), for inactives: top-dose activity change, negative = growth inhibition, actives largely listed as inhibitors; AID 686979, 2013; also: potency is read from the fitted curve at half-maximal effect; nearly all actives have a fitted effect of over 55% in size
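Cell growth measured by CellTiter-Glo luminescence after a minimum 48 h, 37 C compound exposure with 20 nM CPT in Tdp1-knockout DT40 cells stably expressing hTDP1, seeded 400/well; qHTS titration format.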
ELG1 repair inh – qHTS screen for small molecules that inhibit ELG1-dependent DNA repair in human embryonic kidney (HEK293T) cells expressing luciferase-tagged ELG1; HEK293T ELG1-luciferase reporter, luminescence, 16 h; DNA damage induced by 5-fluorouridine; Potency, µM (series often up to 46.1 µM), for the others: top-dose activity change, negative = inhibition, hits mostly inhibitors; 2.3% of 330,000 active; AID 504467, 2011; also: potency is read from the fitted curve at half-maximal effect; nearly all actives have a fitted effect of over 55% in size
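5-Fluorouridine DNA damage + compound/DMSO, 2,000 cells/well, 16 h, 37 °C/5% CO2. ONE-Glo, 30 min RT, luminescence. Readout = decrease in reporter signal.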
DT40 TDP1 no CPT – qHTS for Inhibitors of human tyrosyl-DNA phosphodiesterase 1 (TDP1): qHTS in cells in absence of CPT | Potency, µM (series often up to 46.2 µM), inactives show top-dose activity change, negative = growth inhibition, usual class: inhibitors | 15% of 420,000 active | DT40 Tdp1-/- hTDP1 cells, no CPT, ATP luminescence, 48 h; also: potency is read from the fitted curve at half-maximal effect; nearly all actives have a fitted effect of over 55% in size
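No-CPT arm: Tdp1-/-;hTDP1 DT40 cells (400/well) plus compounds, incubated ≥48 hr at 37 °C. Readout CellTiter-Glo luminescence.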
HT1080-NT tox – qHTS for induction of synthetic lethality in tumor cells producing 2HG: qHTS for the HT-1080-NT fibrosarcoma cell line. Potency, µM (highest dose often 46.1 µM), for the others: at the top dose activity, negative = less viability, actives largely listed as cytotoxic. HT-1080-NT fibrosarcoma viability, CellTiter-Glo ATP luminescence, 48 h. 1.6% of 360,000 active;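 also: NT is the 2HG producing partner of a matched IDH1 knockdown line; potency is read from the fitted curve at half-maximal effect; 0% = DMSO-treated cells and -100% = media-only wells without cells; nearly all actives have a fitted effect of over 55% in size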
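Fibrosarcoma NT cells, 750 per well in 5% FBS RPMI, were exposed to compound for 48 hours. Viability: CellTiter-Glo luminescence.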
HT1080 IDH1KD tx – qHTS for induction of synthetic lethality in tumor cells producing 2HG: qHTS for the HT-1080-IDH1KD cell line; HT-1080 IDH1 knockdown viability, ATP luminescence, 48 h; Potency, µM (doses to about 46.1 µM), inactives show at the top dose activity, negative = toxicity, hits mostly cytotoxic; 2% of 360,000 active; AID 686971, 2013;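 also: potency is read from the fitted curve at half-maximal effect; 0% = DMSO wells and -100% = cell-free medium wells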
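Cytotoxicity counter-line: IDH1KD HT-1080, 48 h, CellTiter-Glo. Curves classed by r2, magnitude and activity.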
The depositor's hits bear a star; ? = inconclusive; / = no result given; ! = not active in a repeat; [ ] = another dose, or the depositor's remark. Unless noted, calls follow the shape of the dose curve; as a rule, active = well fitted curve in the direction sought with a large enough effect; inconclusive = small, poorly fitted or top-dose-only effect, or another doubt; inactive = no such curve, though single readings can be large; an effect the other way counts as inactive or inconclusive. Unless noted, % is scaled to controls: 0 for no effect and ±100 for the full control effect.

SMILES	IL-1B inflam inh	DT40 TDP1 CPT	ELG1 repair inh	DT40 TDP1 no CPT	HT1080-NT tox	HT1080 IDH1KD tx
Cc1ccc(Nc2nc(N)nc(N)c2N=O)cc1Cl	/	10µM*	/	13µM*	1%	-1%
Fc1ccc(Nc2c(-c3ccco3)nc3ccccn23)cc1	-64*	15µM*	?	5.8µM*	1%	0%
Cc1ccc2c(c1)sc(-c1ccc(N(C)C)cc1)[n+]2C	?	0.037µM*	?	0.018µM*	-28%	?
Cn1c(-c2cccc(Br)c2)cnc1NCc1ccccc1O	-69*	5%	-19%	?	-16%	?
COc1ccc([C@@H]2[C@@H]3C(=O)N(C(C)(C)C)C(=O)[C@@H]3[C@]3(Cc4ccccc4)C(=O)N(c4ccc(Br)cc4)C(=O)N23)cc1	0	23µM*	11%	23µM*	-4%	2%
Cc1ccc(C2=NN=C(NC(=O)C(F)(F)F)SC2)cc1	-82*	-6%	?	-9%	-30%	-10%
COc1ccccc1NC(=O)c1cc2ccc(O)cc2o/c1=N\O	-63*	?	-9%	?	?	?
CS(=O)(=O)c1ccc(-c2nnc(NC(=O)c3ccc(S(=O)(=O)N4CCCC4)cc3)o2)cc1	3	0%	6%	6%	-12%	-16%
c1ccc(-n2nnc3c(N4CCOCC4)ncnc32)cc1	5	-11%	?	?	-4%	-1%
C=CCNC(=O)/C(C#N)=C/c1cc(Br)ccc1OC	-26	?	-1%	?	21µM*	?
O=C(NCCO)c1nc(C(=O)c2ccccc2)c2ccccc2n1	1	23µM*	16%	?	14%	11%
CC1NC(=O)c2cccnc2-n2c1nc1ccccc1c2=O (configuration not stated)	5	0%	/	-7%	6%	-5%
CC(C)c1ccc(-c2noc(SCC(=O)N(C)c3ccc(F)cc3)n2)cc1	/	26µM*	/	23µM*	/	/
O=c1cc(-c2ccccc2)oc2cc(O)c(O)c(O)c12	1	17µM*!	?	30µM*	-14%	-9%
CCOC(=O)c1c(NC(=O)CN2C(=O)NC3(CCC(CC)CC3)C2=O)sc(C)c1-c1ccc(C)cc1 (configuration not stated)	-3	-12%	20%	?	22%	21%
CC(=O)c1sc(-c2ccccc2)cc1NS(=O)(=O)c1ccccc1	/	0%	3%	?	20%	22%
O=C(CNC(=O)c1sc2ccccc2c1Cl)NCc1ccc(F)cc1	-7	?	8%	-28%	-14%	-11%
CCOc1ccc(C(=O)NCCNC(=O)c2ccc(OCC)cc2)cc1	9	-1%	8%	20%	21%	9%
CCC(C(=O)O)n1nnc(-c2ccc(OCc3ccccc3)c(OC)c2)n1 (configuration not stated)	/	/	0%	/	/	/
CCOC(=O)c1c(C)oc2nc(C)nc(NC(C)c3ccccc3)c12 (configuration not stated)	/	21µM*	/	16µM*	/	/
COc1cccc2sc(N(Cc3cccnc3)C(=O)COc3ccccc3)nc12	/	-19%	/	-15%	/	/
CC1CCN(c2c(NCC3CCC(C(=O)NCCC4=CCCCC4)CC3)c(=O)c2=O)CC1 (configuration not stated)	-17	18µM*	?	?	17%	12%
COc1ccc2oc(-c3ccc(O)cc3)cc(=O)c2c1	/	?	/	27µM*	/	/
O=C(Nc1ccc(-c2csc(-c3ccccc3)n2)cc1)c1ccccc1	-13	?	-3%	?	?	-28%
COc1ccccc1CCc1nnc(CCC(=O)NCC[C@@H]2C[C@@H]3C=C[C@H]2C3)o1	-4	15µM*	-7%	18µM*	0%	9%
SMILES	IL-1B inflam inh	DT40 TDP1 CPT	ELG1 repair inh	DT40 TDP1 no CPT	HT1080-NT tox	HT1080 IDH1KD tx
COc1ccc(Br)c(C(=O)Nc2cc3c(cc2N2CCCCC2)n(C)c(=O)c(=O)n3C)c1	/	23µM*	/	8.2µM*	/	/
COC(=O)C1=C(C)N(CC2CC2)C(=NCCN2CCOCC2)N[C@H]1c1ccccc1	9	?	-14%	?	5%	5%
O=C(/C=C/c1ccc(Br)cc1)N1CCN(Cc2ccccc2)CC1	-81*	?	/	?	0%	0%
Cc1ccc(C(=O)CC(=O)COc2ccc(Cl)cc2C)cc1	9	4.1µM*	26%	5.8µM*	?	?
COC(=O)c1c(NC(=O)CN2CCN(C(=O)c3ccco3)CC2)c2c(C)cccc2n1C	1	-19%	?	?	2%	0%[9.24 µM]
Cc1nc([N+](=O)[O-])c(Sc2nc3ccccc3n2C)n1Cc1ccccc1	-105*	?	?	5.2µM*	-8%	?
CC1CC(=O)N(CC(=O)Nc2ccccc2F)c2ccccc2S1(=O)=O (configuration not stated)	1	4%	14%	27%	4%	1%
CCCNC(=O)C1(C)CCCN(Cc2ccc(C(=O)OCC)o2)C1 (configuration not stated)	26	?	/	?	21%	4%
COc1cccc(Cn2cnc(-c3ccccc3OC)c2-c2cccs2)c1	-3	?	/	?	?	-23%
CCOC(=O)c1c(NCC2CCCO2)c2ccccc2[nH]c1=O (configuration not stated)	-14	-11%	-21%	-13%	6%	18%
